The record followed here is PubChem BioAssay AID1508600 (Functional Genomics Laboratory (NCATS/FGL), 2020).

In all, about 53,000 sequences went through this assay and about 3,700 (7%) were called active. Many of the other results were omitted from the sample, so actives are more common in it than they were. Values without a mark were called inactive.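 How the source made its calls: active means gene knockdowns whose robust z-score for IL-1 alpha signal is at least 2 or at most -2, so actives lie on both sides; inactive means the rest.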

This assay in a line: Components of the Cytosolic LPS Sensing Pathway: Gene Identification via Genome-wide siRNA Screen.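 Further: robust z of the log signal after scaling to non-targeting control siRNA wells of the plate.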 The note with it: RAW264.7 macrophages, IL-1a HTRF, actives lie on both sides, screened at 100 nM (by protocol), cells primed 5 h with Pam3CSK4 first. A digest of the protocol:
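RAW264.7; siRNA 100 nM final, RNAiMAX, 48h 37 degrees C; Pam3CSK4 5 h; LipidA + TransIT-TKO 24 h; IL-1a HTRF; CellTiter-Glo viability; robust z vs negative-control median.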
A general note: TR-FRET usually uses a lanthanide donor and a delayed reading to cut background.
GGCAUUUACUACUUCAUAGTT against Nfam1: the z-score was 0.738.
To GCCCAUCAGAUGGCAAGAUTT against Pisd belongs 1.09; to CCUGCAUUAUUUAUGAAAGTT against Mfap3l, -0.449; to GCACUGUAUUCUUGAGCACTT against 1700020L24Rik, 2.06 (active).
With “GCACAUAGUGUAUCUAUACTT against Cd86” the figure was -1.24; with CGGCUUGCUACUUUGGAACTT against Gda, 2.55 (active); with GGUAAACAUUGCUACUUUGTT against Mpdz, 0.935.
To GGAGGUGGUGUUUAUACCATT against Scrn2 belongs 0.728; to GGUCAACCUAAACCAGCAGTT against Csn1s2a, -0.182; to GCACAAAUCUGGUAAGUCATT against Gtf2h1, 0.474.
Take GGCCAUUAACCAGUCUAUCTT against Cdhr5: the z-score was 0.977.
To GCUUUAGUGACGGCUCGAATT against Zscan2 belongs 2.07 (active); to GGACAAGGAGGAUUUCUUCTT against Nprl2, -0.226; to CGCAUCAUAAUGAUUGUGATT against Matn2, -0.269.
Regarding GGCGUGUGCAAGAAAAUCGTT against Cacng3, the z-score was 2.53 (active).
With CCCAUGAUGCCAUCUUUAATT against 2410002F23Rik, the z-score was -1.03.
For GGUGAACUGGUCUACAACATT against Muc2, the z-score is 0.34.
As to GGAGAAGCAGAUUCUUCAATT against Calhm6, the z-score is -0.0547.
To GGGAAAGAAUUGGAUUGAATT against N4bp2l1 belongs -2.31 (active).
With AGAACGGAACCAUAGGGAATT against Cmc2 the figure was -0.897; with GGACGUGUUCGGAAACCUATT against Psmc3ip, 0.134.
To CCAUAGUUUUGGUUACCAATT against E330037G11Rik belongs -0.213; to “CCAAGAGAUGCUAGCUAAUTT against Platr28”, -0.495.
GGACUUUGGUUUUUGUAAGTT against Vasn: the z-score was -1.72.
Take GGAUGAUUAUUGGAGCUAUTT against Vtn: the z-score is 0.128.
To GGACUACUCUGCCAGAUGGTT against Fam71f1 belongs 0.0252; to GGAAGCAAACUUAAAGUGUTT against Ewsr1, 2.17 (active).
To GCUAAUUCCAAGAAAGAAGTT against Lifr belongs -0.326.
Regarding GGCGACAGCUAAGUGUUGGTT against Gprc5a, the z-score was -0.0528.
As to GCGAAUUACUAUGUACCUATT against Sqor, the z-score was 1.75.
To GGCUCCAAGGGAUUUGGUUTT against Rbfox1 belongs 2.77 (active); to CCGCCUGGAUAAUUAUGAUTT against Cltc, 0.309; to GGCGUGCGAUAACACGCAATT against Med18, 1.05.
Consider GCCUUUUCCCGUCUGGAGATT against Glis1, for which the z-score was 0.122.
CCACCUGAAUCAUUACUCATT against Rdh19: the z-score was -3.29 (active).
With GCCCACGAGCCUCAUGGACTT against Sts the figure was -0.805.
With GCAUAAACUUUAGGCAUGGTT against Alg13 the figure was -0.123.
To GUCCCACUGUCCAGUUACATT against Gm9946 belongs -0.565; to GGACAAAAACAAAUGUGAGTT against 4933417A18Rik, -2.43 (active); to CCGAUAAUAUCAAUGGAAATT against Med24, 0.744.
As for GCUAGGAGAACCUACAUACTT against Adcy4, the z-score is -0.368.
To GCCCUCAUCAGAAGAAACUTT against Cox7b2 belongs 0.864; to GGAUGAGUAUGAGAGGAAUTT against Dcp1a, 2.51 (active).
With GGAAAGGAAAAUCAACUUCTT against Usp14 the figure was 0.0989.
With GGCACUUCAACAGCAGUUATT against Cep295 the figure was -1.27.
Regarding CGGUUUCACGAAUUCCUCCTT against Scaper, the z-score is -2.16 (active).
With GGAUGCUGAUUUAAAGACUTT against Rai14 the figure was 1.69; with GCACGCUAUUGGCUAUGAGTT against BC052040, -0.0182; with GGAACCUAAUUGAAUGGCUTT against Cmbl, 0.985.
Consider GGAUGAAGAUGAAAAGGAATT against Ube3a, for which the z-score is -0.519.
For CCGAGCAAAAUCUCAAAUUTT against Mdh1, the z-score was 1.89.
To CGAAGUCUGAAACACAUGUTT against A730018C14Rik belongs 4.13 (active); to GGAAAGCUUACAGUUGAAATT against 4933427D06Rik, 0.992; to GGAACAAGUGGCUGAAGAUTT against Cyp11b2, 0.566.
With GUACUUUCUUGAACCAGAGTT against Cacng7 the figure was -0.486.
With CCACUGUGAGACACAUAAGTT against Muc4 the figure was -3.25 (active).
GGGAAACAUCUUCCUAUCCTT against Serpina12: the z-score was -0.958.
To GGGAACUGCACAAUACAAATT against Ccdc122 belongs 1.91; to GGUUUCGUCUUGAUAUCUATT against Trpc1, -0.417; to GGAGUUGCCAUGCUCAACATT against Olfr808, 0.193.
To GGCAUCCUGAGAGAACUCATT against Insyn1 belongs -2.27 (active); to GCAUUAUAAAAAGGUUCCGTT against Atp2b1, 1.81.
GUUCGGUACAACUUUUCUGTT against Alx4: the z-score was 0.326.
With GGCACGAUACUUAUUUGAATT against Nudt13 the figure was -1.43; with GCACAGUUGGCAACCUUUATT against S100a9, -0.029; with GGGAUUCUUUUUGUGGAAATT against Trim62, 0.636.
To “GCCAAGAAAAUCAAGUCUCTT against Pknox2” belongs 0.892; to GGUGAUUCCAUUACCUAGUTT against Pde12, 0.572; to GCCCUGAACUACCUAGAAATT against Alg5, 1.58.
